# Results from PubChem BioAssay.
# Values joined by “and” are separate entries in the source; they are usually repeats but may differ in a detail not shown here. Equal entries are not always repeated. Results filed as inconclusive are left out. Active and inactive are the calls of the source. Unless noted, the limit is not given here; nearly all actives have AC50 up to about 26 µM.
# Tests used:
# [1] = growth inhibition, single agents and combos, ICB984, cell-based, cisplatin or BGB combos, synergistic combos for chromothripsis tumors (AID 1671451; call rule not given here;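 also: cells exposed for 96 hours before readout; 0% = vehicle DMSO and 100% = killing by high DMSO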); details: ICB984 medulloblastoma cells, drug combinations, stronger effect = higher value
# [2] = growth inhibition, single agents and combos, HTB85, cell-based, BGB or cisplatin IC20 combos, synergistic combos for chromothripsis tumors (AID 1671453; in the data active = inhibition above about 80%;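 also: cells exposed for 96 hours before readout; 0% = vehicle DMSO and 100% = high DMSO killing control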); details: HTB85 osteosarcoma cells, drug combinations, stronger effect = higher value
# [3] = growth inhibition, MDA-MB-436, cell-based, BGB or cisplatin combos, synergistic combos for chromothripsis tumors (AID 1671458; call rule not given here;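 also: cells exposed for 96 hours; 0% = vehicle DMSO and 100% = killing by high DMSO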); details: MDA-MB-436 breast carcinoma growth inhibition, drug combinations, stronger effect = higher value
# [4] = BT084 cell growth, single and combined drugs, ICGC_MB145, cisplatin and BGB IC40 combos (AID 1671461; in the data active = inhibition above about 80%;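 also: cells exposed to drugs for 96 hours; 0% = vehicle DMSO and 100% = high DMSO full killing control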); details: BT084 medulloblastoma cells, drug combinations, stronger effect = higher value
# [5] = RCMB18 cell growth, single agent and combined, cisplatin and BGB IC40 combos (AID 1671462; in the data active = inhibition above about 80%;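 also: cells exposed to compound for four days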); details: RCMB18 medulloblastoma cells, stronger effect = higher value
# [6] = viability loss in pontine glioma line – cell-based, SU-DIPG-XVII, MIPE5.0, CellTiter-Glo, qHTS, dose response (AID 1347060); details: CellTiter-Glo ATP luminescence;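 as to AC50: cells exposed to compound for 48 hours before viability readout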
# [7] = viability loss in pontine glioma line – cell-based, SU-DIPG-XIII, MIPE4.0, CellTiter-Glo, qHTS, dose response (AID 1347061; cut-off not given, nearly all actives have AC50 up to about 37 µM;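 also: cells exposed to compound for 48 hours before readout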); details: CellTiter-Glo ATP luminescence
# [8] = viability loss in pontine glioma line – cell-based, SU-DIPG-IV, MIPE4.0, CellTiter-Glo, qHTS, dose response (AID 1347063; cut-off not given, nearly all actives have AC50 up to about 30 µM;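 also: compound exposure lasted 48 hours before the viability readout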); details: CellTiter-Glo ATP luminescence
# [9] = viability loss in pontine glioma line – cell-based, SU-DIPG-XIII, MIPE5.0, CellTiter-Glo, qHTS, dose response (AID 1347064; cut-off not given, nearly all actives have AC50 up to about 23 µM;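 as to AC50: cells exposed to compound for 48 hours before the viability read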); details: CellTiter-Glo ATP luminescence
# [10] = viability loss in pontine glioma line – cell-based, SU-DIPG-XXV, MIPE5.0, CellTiter-Glo, qHTS, dose response (AID 1347065); details: CellTiter-Glo ATP luminescence;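 also: cells exposed to compound for 48 hours before ATP readout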
# [11] = growth inhibition of DIPG cells – cell-based, MIPE4.0 library, CellTiter-Glo luminescence, qHTS (AID 1347066; cut-off not given, nearly all actives have AC50 up to about 30 µM;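 also: cells exposed to compound for 48 hours before readout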); details: SU-DIPG-VI viability, CellTiter-Glo ATP luminescence
# [12] = JHH-DIPG-1 glioma cell viability, MIPE5.0 library, CellTiter-Glo luminescence, qHTS (AID 1347067); details: JHH-DIPG-1 glioma viability, CellTiter-Glo ATP luminescence;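 also: cells exposed to compound for 48 hours before readout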
# [13] = growth inhibition of DIPG cells – cell-based, MIPE5.0 library, qHTS (AID 1347068; cut-off not given, nearly all actives have IC50 up to about 30 µM;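 as to IC50: cells exposed to compound for 48 hours before viability readout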); details: SU-DIPG-XXV viability
# [14] = viability loss in pontine glioma line – cell-based, JHH-DIPG-1, MIPE4.0, CellTiter-Glo, qHTS, dose response (AID 1347062; cut-off not given, nearly all actives have AC50 up to about 27 µM;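 as to AC50: cells exposed to compound for two days before readout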); details: JHH-DIPG-1 viability, CellTiter-Glo ATP luminescence
# [15] = viability loss with induced miR-34 in A549 – imaging, A549 dox-inducible miR-34, nuclei and caspase counts, primary screen (AID 1347080;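 active = compounds whose cell count with miR-34 switched on is under 0.7 times the count with it off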); details: A549 miR-34 inducible, Hoechst nuclei count, 48 h
# [16] = MELAS cybrid and Rieske KO viability enhancers – cell-based, MELAS cybrids, Rieske KO mouse fibroblasts, CellTiter-Glo, primary screen (AID 1508586;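 active = mean z-score across replicates of 1.96 or higher in either the MELAS or the Rieske mutant cell line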;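 also: z relative to plate mean and SD of compound and empty wells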); details: low glucose
# [17] = stronger effect = lower value, cell number ratio, induced over uninduced
# [18] = measured here: relative caspase fold change +Dox/-Dox
# [19] = measured here: total cells with miR-34 induction, stronger effect = lower value
# [20] = measured here: total cells without miR-34 induction
# [21] = MELAS cybrid survival, CellTiter-Glo 48 h, stronger effect = higher value
# [22] = Rieske KO mouse fibroblast survival, CellTiter-Glo 72 h
compound,measurement,setting,value
O=C(c1cc(Cc2n[nH]c(=O)c3ccccc23)ccc1F)N1CCN(C(=O)C2CC2)CC1,inhibition,"[1]; BGB IC20 combo, at 0.005 µM",-15.2% and -6.05%
same,inhibition,"[1]; BGB IC40 combo, at 0.005 µM",-0.22% and -27.2%
same,inhibition,"[1]; BGB IC40 combo, at 0.05 µM",-4.94% and -12.9%
same,inhibition,[1]; at 0.5 µM,-19.9% (inactive) and -38.5% (inactive)
same,inhibition,"[1]; cisplatin combo, at 0.05 µM",-4.94% and -17.3%
same,inhibition,"[1]; cisplatin combo, at 0.5 µM",-29% and -53.3%
same,inhibition,"[1]; cisplatin combo, at 5 µM",-23.6% and -39.9%
same,inhibition,"[1]; measured here: 5 uM single agent, at 5 µM",-15.8% and -10.7%
same,inhibition,[2]; at 0.5 µM,-1.59% (inactive) and -5.82% (inactive)
same,inhibition,"[2]; measured here: with BGB IC20, at 0.5 µM",-20% and -25.5%
same,inhibition,"[2]; measured here: with BGB IC20, at 5 µM",-17% and 2.87%
same,inhibition,"[2]; measured here: with cisplatin IC20, at 0.5 µM",8.83% and 6.96%
same,inhibition,"[2]; measured here: with cisplatin IC20, at 5 µM",18.3% and 28.5%
same,inhibition,"[2]; single agent, at 5 µM",9.91% and 21.3%
same,inhibition,[3]; at 0.5 µM,6.46% (inactive) and -12% (inactive)
same,inhibition,"[3]; measured here: BGB combination, at 0.5 µM",1.64% and -35.6%
same,inhibition,"[3]; measured here: BGB combination, at 5 µM",-1.2% and -15.8%
same,inhibition,"[3]; measured here: cisplatin combination, at 0.5 µM",-0.142% and -2.85%
same,inhibition,"[3]; measured here: cisplatin combination, at 5 µM",30.4% and 14.1%
same,inhibition,[4]; at 0.5 µM,-15.3% (inactive) and -32.2% (inactive)
same,inhibition,"[4]; cisplatin combination, at 0.5 µM",-11.1% and -29.9%
same,inhibition,"[4]; cisplatin combination, at 5 µM",-16.5% and -11.4%
same,inhibition,"[4]; measured here: BGB IC40 combination 0.05 uM, at 0.05 µM",-6.85% and 14.5%
same,inhibition,"[4]; single agent, at 5 µM",-19.8% and -50%
same,inhibition,[5]; at 0.5 µM,-14.1% (inactive) and 10.3% (inactive)
same,inhibition,"[5]; cisplatin combo, at 5 µM",0.788% and 11.5%
same,inhibition,"[5]; measured here: BGB IC40 combination, at 0.05 µM",-1.19% and -22.9%
same,inhibition,"[5]; measured here: combination with cisplatin, at 0.5 µM",-43.2% and 20.2%
same,inhibition,"[5]; single agent, at 5 µM",-22.3% and -45%
Cc1nc(NC(=O)N2CCC[C@H]2C(N)=O)sc1-c1ccnc(C(C)(C)C(F)(F)F)c1,AC50,[6],5.9 µM (active)
same,AC50,[7],1.87 µM (active)
same,AC50,[8],1.05 µM (active)
same,AC50,[9],4.68 µM (active)
same,AC50,[10],3.32 µM (active)
same,AC50,[11],1.66 µM (active)
CC[C@H](NC(=O)[C@H](C)NC)C(=O)N1C[C@@H](O)C[C@H]1Cc1c(-c2[nH]c3cc(F)ccc3c2C[C@@H]2C[C@H](O)CN2C(=O)[C@H](CC)NC(=O)[C@H](C)NC)[nH]c2cc(F)ccc12,outcome,[6],inactive
same,outcome,[7],inactive
same,AC50,[8],0.0662 µM (active)
same,outcome,[9],inactive
same,outcome,[10],inactive
same,outcome,[11],inactive
same,outcome,[12],inactive
same,outcome,[13],inactive
O=C1CCCC2=C1C(c1[nH]ncc1Cl)N=C(Nc1nc3ccccc3o1)N2 (centres undefined),outcome,[6],inactive
same,outcome,[7],inactive
same,outcome,[14],inactive
same,outcome,[11],inactive
same,outcome,[12],inactive
same,outcome,[13],inactive
c1cc(-c2sc(-c3ccncc3)c(-c3ccncc3)c2-c2ccncc2)ccn1,outcome,[6],inactive
same,outcome,[7],inactive
same,outcome,[14],inactive
same,outcome,[10],inactive
same,outcome,[11],inactive
same,outcome,[12],inactive
same,outcome,[13],inactive
CC1CCC(C(=O)N(c2cc(C#CC(C)(C)C)sc2C(=O)O)C2CCC(O)CC2)CC1 (centres undefined),AC50,[6],26.3 µM (active)
same,outcome,[7],inactive
same,outcome,[14],inactive
same,AC50,[12],23.5 µM (active)
same,fold change,[15]; [17],0.937 (inactive)
same,fold change,[15]; [18],0.832
same,cell count,[15]; [19],7690
same,cell count,[15]; [20],8210
same,z-score,[16]; [21],0.177 (inactive)
same,z-score,[16]; [22],-0.0881
Cc1cc([C@@H](C)Nc2ccccc2C(=O)O)c2nc(N3CCOCC3)cc(=O)n2c1,AC50,[6],16.6 µM (active)
same,AC50,[7],42.9 µM (active)
same,AC50,[8],12.1 µM (active)
same,AC50,[9],14.8 µM (active)
same,AC50,[10],14.8 µM (active)
same,AC50,[11],38.2 µM (active)
CN(C)c1ccc(C2Nc3ccc4ccccc4c3C3=C2C(=O)CC(C)(C)C3)cc1Br (centres undefined),outcome,[6],inactive
same,outcome,[7],inactive
same,outcome,[14],inactive
same,outcome,[11],inactive
same,outcome,[12],inactive
Cc1cc(Nc2nc(N[C@@H](C)c3ccc(F)cc3)c(C#N)cc2F)n[nH]1,AC50,[6],0.934 µM (active)
same,AC50,[7],20.9 µM (active)
same,AC50,[8],5.9 µM (active)
same,AC50,[9],4.68 µM (active)
same,AC50,[10],1.32 µM (active)
same,AC50,[11],23.5 µM (active)
same,AC50,[12],5.9 µM (active)
same,IC50,[13],5.25 µM (active)
Cc1cccc(-c2[nH]c(C(C)(C)C)nc2-c2ccc3c(c2)OCO3)n1,AC50,[6],3.72 µM (active)
same,AC50,[7],0.526 µM (active)
same,AC50,[8],6.62 µM (active)
same,AC50,[9],2.63 µM (active)
same,AC50,[10],2.95 µM (active)
same,AC50,[12],1.18 µM (active)
same,IC50,[13],3.72 µM (active)
same,fold change,[15]; [17],0.974 (inactive)
same,fold change,[15]; [18],0.464
same,cell count,[15]; [19],3490
same,cell count,[15]; [20],3590
same,z-score,[16]; [21],-0.251 (inactive)
same,z-score,[16]; [22],-1.59
CC(C)C[C@H](CC(=O)O)C(=O)N[C@@H](Cc1c[nH]c2ccccc12)C(=O)N[C@@H](C)c1ccccc1,outcome,[6],inactive
same,outcome,[7],inactive
same,outcome,[14],inactive
same,AC50,[10],16.6 µM (active)
same,outcome,[12],inactive
same,outcome,[13],inactive
CCn1c(-c2nonc2N)nc2cncc(CNC3CCNCC3)c21,outcome,[6],inactive
same,outcome,[7],inactive
same,outcome,[14],inactive
same,outcome,[11],inactive
same,outcome,[12],inactive
same,outcome,[13],inactive
COc1ccc(-n2c(C)c([N+](=O)[O-])c3ccc(O)cc32)cc1,outcome,[6],inactive
same,AC50,[7],4.69 µM (active)
same,outcome,[14],inactive
same,outcome,[10],inactive
same,outcome,[11],inactive
same,outcome,[12],inactive
same,outcome,[13],inactive
same,fold change,[15]; [17],0.881 (inactive)
same,fold change,[15]; [18],0.334
same,cell count,[15]; [19],6450
same,cell count,[15]; [20],7330
same,z-score,[16]; [21],0.252 (inactive)
same,z-score,[16]; [22],-3.43
CCN(C(=O)c1c(O)c2c(Cl)cccc2n(C)c1=O)c1ccccc1,AC50,[6],8.33 µM (active)
same,outcome,[7],inactive
same,AC50,[14],14.8 µM (active)
same,outcome,[9],inactive
same,outcome,[11],inactive
same,fold change,[15]; [17],0.884 (inactive)
same,fold change,[15]; [18],0.907
same,cell count,[15]; [19],8690
same,cell count,[15]; [20],9820
same,z-score,[16]; [21],-0.321 (inactive)
same,z-score,[16]; [22],0.483
